Source: PubChem BioAssay AID1159580 (chemical genetic matrix, 2015)
The whole screen tested about 5,500 compounds, of which about 2,000 (36%) were called active. Another 18% or so got no clear call; they are omitted. Cut-off read from the data, not from the text of the source: active = normalized growth mostly below about 0.91 (no sharp cut-off); inconclusive = no clear call, values can overlap the other calls; inactive = mostly above about 0.92. This is one part of the list.

Assay: chemical genetic growth profiling, strain panel (AID 1159580);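 note: tested at 20 µM; growth read once vehicle control cultures reached saturation at 30 °C; 1 = growth at the plate median or of vehicle wells; lower values mean less growth of the strain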
Details: growth OD

Measured: normalized growth

COc1c(O)cc2c(c1O)[C@H]1O[C@H](CO)[C@@H](O)[C@H](O)[C@@H]1OC2=O
inactive: S. cerevisiae deletion strains, locus YKL009W, strain mrt4, hits give low values 1.01 | S. cerevisiae deletion strains, locus YKL068W, hits give low values 1.01 | S. cerevisiae deletion strains, locus YKL085W, strain MDH1 (second series), hits give low values 1 | S. cerevisiae deletion strains, locus YKL085W, strain MDH1, hits give low values 1 | S. cerevisiae deletion strains, locus YKL160W, strain elf1, hits give low values 1.03 | S. cerevisiae deletion strains, locus YKL190W, strain CNB1, hits give low values 0.975 | S. cerevisiae deletion strains, locus YKR001C, strain vps1, hits give low values 1.01 | S. cerevisiae deletion strains, locus YKR026C, strain gcn3, hits give low values 1.01 | S. cerevisiae deletion strains, locus YKR091W, strain srl3, hits give low values 1.02 | S. cerevisiae deletion strains, locus YLL001W, strain dnm1, hits give low values 1.03 | S. cerevisiae deletion strains, locus YLL026W, hits give low values 1.01 | S. cerevisiae deletion strains, locus YLL041C, strain sdh2, hits give low values 1.02 | S. cerevisiae deletion strains, locus YLR027C, strain aat2, hits give low values 1.02 | S. cerevisiae deletion strains, locus YLR039C, strain RIC1, hits give low values 1.04 | S. cerevisiae deletion strains, locus YLR058C, strain SHM2, hits give low values 0.986 | S. cerevisiae deletion strains, locus YLR102C, strain apc9, hits give low values 1 | S. cerevisiae deletion strains, locus YLR113W, strain HOG1, hits give low values 0.985 | S. cerevisiae deletion strains, locus YLR221C, strain rsa3, hits give low values 1.02 | S. cerevisiae deletion strains, locus YLR258W, strain gsy2, hits give low values 1.04 | S. cerevisiae deletion strains, locus YLR262C, strain YPT6 (second series), hits give low values 1.06 | S. cerevisiae deletion strains, locus YLR262C, strain YPT6, hits give low values 1.07 | S. cerevisiae deletion strains, locus YLR268W, strain sec22, hits give low values 1.01 | S. cerevisiae deletion strains, locus YLR320W, strain mms22, hits give low values 1.05 | S. cerevisiae deletion strains, locus YLR330W, strain CHS5, hits give low values 1.01 | S. cerevisiae deletion strains, locus YLR342W, strain FKS1 (second series), hits give low values 0.902 | S. cerevisiae deletion strains, locus YLR342W, strain FKS1, hits give low values 1.02 | S. cerevisiae deletion strains, locus YLR357W, strain rsc2, hits give low values 1.01 | S. cerevisiae deletion strains, locus YLR370C, strain arc18, hits give low values 1.02 | S. cerevisiae deletion strains, locus YLR371W, strain rom2, hits give low values 1.01 | S. cerevisiae deletion strains, locus YLR384C, strain iki3, hits give low values 1.01 | S. cerevisiae deletion strains, locus YLR418C, strain cdc73, hits give low values 1.02 | S. cerevisiae deletion strains, locus YML016C, strain PPZ1, hits give low values 1 | S. cerevisiae deletion strains, locus YML032C, strain rad52, hits give low values 0.999 | S. cerevisiae deletion strains, locus YML120C, strain ndi1, hits give low values 1.03 | S. cerevisiae deletion strains, locus YML124C, strain tub3, hits give low values 1.01 | S. cerevisiae deletion strains, locus YMR058W, strain fet3, hits give low values 1.01 | S. cerevisiae deletion strains, locus YMR078C, strain ctf18, hits give low values 1.01 | S. cerevisiae deletion strains, locus YMR125W, strain sto1, hits give low values 1.02 | S. cerevisiae deletion strains, locus YMR129W, hits give low values 1.02 | S. cerevisiae deletion strains, locus YMR205C, strain PFK2, hits give low values 1.03 | S. cerevisiae deletion strains, locus YMR223W, strain ubp8, hits give low values 0.993 | S. cerevisiae deletion strains, locus YMR231W, strain pep5, hits give low values 1.02 | S. cerevisiae deletion strains, locus YMR263W, strain SAP30, hits give low values 0.993 | S. cerevisiae deletion strains, locus YMR307W, strain GAS1, hits give low values 0.828 | S. cerevisiae deletion strains, locus YNL067W, strain RPL9B, hits give low values 0.97 | S. cerevisiae deletion strains, locus YNL071W, strain lat1, hits give low values 1.03 | S. cerevisiae deletion strains, locus YNL128W, strain TEP1, hits give low values 1.01 | S. cerevisiae deletion strains, locus YNL153C, strain GIM3, hits give low values 0.999 | S. cerevisiae deletion strains, locus YNL183C, strain NPR1, hits give low values 0.933 | S. cerevisiae deletion strains, locus YNL209W, strain ssb2, hits give low values 1.02 | S. cerevisiae deletion strains, locus YNL233W, strain BNI4, hits give low values 0.939 | S. cerevisiae deletion strains, locus YNL248C, strain rpa49, hits give low values 1.01 | S. cerevisiae deletion strains, locus YNL250W, strain rad50, hits give low values 1.02 | S. cerevisiae deletion strains, locus YNL271C, strain bni1, hits give low values 1.02 | S. cerevisiae deletion strains, locus YNL298W, strain CLA4, hits give low values 1.02 | S. cerevisiae deletion strains, locus YNL307C, strain MCK1, hits give low values 1.01 | S. cerevisiae deletion strains, locus YNL322C, strain KRE1 (second series), hits give low values 1.02 | S. cerevisiae deletion strains, locus YNR049C, strain mso1, hits give low values 1.02 | S. cerevisiae deletion strains, locus YNR052C, strain pop2, hits give low values 0.998 | S. cerevisiae deletion strains, locus YOL006C, strain TOP1, hits give low values 0.973 | S. cerevisiae deletion strains, locus YOL012C, strain htz1 0.964 | S. cerevisiae deletion strains, locus YOL147C, strain pex11, hits give low values 1 | S. cerevisiae deletion strains, locus YOR001W, strain rrp6, hits give low values 1.01 | S. cerevisiae deletion strains, locus YOR061W, strain CKA2, hits give low values 0.995 | S. cerevisiae deletion strains, locus YOR069W, strain VPS5, hits give low values 0.985 | S. cerevisiae deletion strains, locus YOR070C, strain gyp1, hits give low values 1.01 | S. cerevisiae deletion strains, locus YOR080W, strain dia2, hits give low values 1.02 | S. cerevisiae deletion strains, locus YOR083W, strain WHI5, hits give low values 1.03 | S. cerevisiae deletion strains, locus YOR106W, strain vam3, hits give low values 1.02 | S. cerevisiae deletion strains, locus YOR136W, strain idh2, hits give low values 1.02 | S. cerevisiae deletion strains, locus YOR144C, strain elg1, hits give low values 1.01 | S. cerevisiae deletion strains, locus YOR184W, strain ser1, hits give low values 1.02 | S. cerevisiae deletion strains, locus YOR231W, strain MKK1, hits give low values 0.961 | S. cerevisiae deletion strains, locus YOR265W, strain rbl2, hits give low values 1.02 | S. cerevisiae deletion strains, locus YOR270C, strain vph1, hits give low values 1.06 | S. cerevisiae deletion strains, locus YOR290C, strain snf2, hits give low values 0.992 | S. cerevisiae deletion strains, locus YOR316C, strain cot1, hits give low values 1.01 | S. cerevisiae deletion strains, locus YPL051W, strain arl3, hits give low values 1.01 | S. cerevisiae deletion strains, locus YPL055C, strain LGE1, hits give low values 0.967 | S. cerevisiae deletion strains, locus YPL078C, strain atp4, hits give low values 1.03 | S. cerevisiae deletion strains, locus YPL106C, strain sse1, hits give low values 1.02 | S. cerevisiae deletion strains, locus YPL240C, strain hsp82, hits give low values 1.02 | S. cerevisiae deletion strains, locus YPL241C, strain CIN2, hits give low values 0.991 | S. cerevisiae deletion strains, locus YPL256C, strain CLN2, hits give low values 0.935 | S. cerevisiae deletion strains, locus YPR119W, strain clb2, hits give low values 1.01 | S. cerevisiae deletion strains, locus YPR141C, strain kar3, hits give low values 1.01 | S. cerevisiae deletion strains, locus YPR163C, strain tif3, hits give low values 1 | S. cerevisiae deletion strains, locus YPR167C, strain met16, hits give low values 1.02 | S. cerevisiae deletion strains, strain wtn01, hits give low values 1.01 | S. cerevisiae strains, strain wild type, hits give low values 0.957
